{"source": "PubChem BioAssay AID743255", "about": "(National Center for Advancing Translational Sciences (NCATS), 2014)", "note": "Among all 390,000 compounds or so, about 910 (0.23%) were called active. About 5% were inconclusive and are not listed. For the sample, actives were picked, then their nearest neighbours and some compounds at random. Values without a mark were called inactive. Calls follow the shape of the dose curve; as a rule, active = well fitted inhibition curve with a large enough effect; inconclusive = small, poorly fitted or top-dose-only effect; inactive = no such curve, though single readings can be large or run the other way. % is scaled to controls: 0 for no effect and ±100 for the full control effect; potency is read from the fitted curve at half-maximal effect."}
{"molecular_target": "Ubiquitin carboxyl-terminal hydrolase 1 (Homo sapiens) (UniProt O94782)", "sequence (O94782 whole entry, looked up)": "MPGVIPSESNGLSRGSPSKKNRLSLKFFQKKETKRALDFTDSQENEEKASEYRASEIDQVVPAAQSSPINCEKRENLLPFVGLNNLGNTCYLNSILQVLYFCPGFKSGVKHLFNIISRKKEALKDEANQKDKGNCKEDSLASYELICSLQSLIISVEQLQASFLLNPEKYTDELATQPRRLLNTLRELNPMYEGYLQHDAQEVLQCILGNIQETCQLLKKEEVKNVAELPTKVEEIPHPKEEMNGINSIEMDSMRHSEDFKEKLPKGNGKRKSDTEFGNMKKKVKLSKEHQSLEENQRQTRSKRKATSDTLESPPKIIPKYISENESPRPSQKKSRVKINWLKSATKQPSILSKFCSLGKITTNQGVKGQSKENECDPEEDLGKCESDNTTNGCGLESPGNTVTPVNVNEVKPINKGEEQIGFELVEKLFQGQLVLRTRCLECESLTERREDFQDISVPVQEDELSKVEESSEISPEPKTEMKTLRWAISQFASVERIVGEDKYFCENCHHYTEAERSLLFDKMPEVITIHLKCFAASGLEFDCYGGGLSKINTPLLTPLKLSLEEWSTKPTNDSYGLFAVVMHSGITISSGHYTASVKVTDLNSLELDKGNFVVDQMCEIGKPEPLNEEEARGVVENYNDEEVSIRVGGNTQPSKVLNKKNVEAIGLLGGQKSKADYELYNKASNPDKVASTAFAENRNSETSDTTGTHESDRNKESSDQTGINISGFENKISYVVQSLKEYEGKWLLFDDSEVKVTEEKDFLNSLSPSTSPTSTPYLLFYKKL", "test": "Inhibitors of USP1/UAF1: Primary Screen; also: nearly all actives have a fitted effect of over 60% in size", "settings": "recombinant USP1/UAF1, Ub-Rhodamine cleavage fluorescence; series mostly up to 57.1 µM; activity change, negative = inhibition: at the top concentration", "excerpt": "Deubiquitinating enzymes (DUBs) are a class of enzymes that can cleave isopeptide bond formed between the C-terminal carboxylate of ubiquitin and a lysine side-chain amino group on the target protein. Among them, ubiquitin specific proteases (USPs) constitute the largest DUB family. Human USPs are emerging as promising targets for pharmacological intervention because of their connection to a number of human diseases, including prostate, colon and breast cancer (1, 2), pediatric acute lymphoblastic leukemia (3), and familial cylindromatosis (4). The advantage of inhibiting USPs lies in the potential specificity of therapeutic intervention that can lead to better efficacy and reduce nonspecific side effects. In a collaboration between the University of Delaware and the NIH Chemical Genomics Center, a high-throughput screen assay was developed to screen for USP1/UAF1 inhibitors. This miniaturized assay has a fluorescent read-out and is used to screen the NIH Molecular Libraries Small Molecule Repository (MLSMR) in order to identify a small molecule that inhibits USP1. NIH Chemical Genomics Center [NCGC] NIH Molecular Libraries Probe Centers Network [MLPCN] MLPCN Grant: DA030552 Assay Submitter (PI): Zhihao Zhuang, University of Delaware 1. Priolo, C., et al. (2006) The isopeptidase USP2a protects human prostate cancer from apoptosis. Cancer Res 66, 8625-8632 2. Popov, N., et al. (2007) The ubiquitin-specific protease USP28 is required for MYC stability. Nat Cell Biol 9, 765-774 3. De Pitta, C., et al. (2005) A leukemia-enriched cDNA microarray platform identifies new transcripts with relevance to the biology of pediatric acute lymphoblastic leukemia. Haematologica 90, 890-898 4. Kovalenko, A., et al. (2003) The tumour suppressor CYLD negatively regulates NF-kappaB signalling by deubiquitination. Nature 424, 801-805\n3 microliters of reagents (buffer in columns 3 and 4 as negative control and 1nM USP1/UAF1 complex in columns 1, 2, and 5-48) are dispensed into Greiner black solid bottom 1536-well assay plates. Compounds are then transferred via Kalypsys pin tool equipped with 1536-pin array (10nl slotted pins, V&P Scientific, San Diego, CA). Following an incubation step of 15 min at room temperature, 1ul of Ub-Rho substrate (150nM final concentration) is added to initiate the reaction. The plates are immediately centrifuged at 1000 rpm for 15 seconds, and subsequently transferred to a ViewLux high-throughput CCD imager (PerkinElmer) wherein kinetic measurements of fluorescence are acquired using 480 nm excitation/540 nm emission filter set (6 reads every 60 seconds, see Table 1). All reagents are diluted in an assay buffer consisting of 50mM HEPES (pH 7.8), 0.5mM EDTA, 0.1 mg/ml BSA, 1mM TCEP, and 0.01% Tween-20.", "units": {"activity change, negative = inhibition": "%"}}
{"compound": "O=C(CC1N=C2c3ccccc3N=C(SCc3cccc(Cl)c3)N2C1=O)NCc1ccc2c(c1)OCO2", "note": "(stereo not drawn)", "activity change, negative = inhibition": -5.07}
{"compound": "CCOC(=O)c1c(C)n(S(=O)(=O)c2ccc(C)cc2C)c2ccc(NS(=O)(=O)c3ccc(C)cc3C)cc12", "activity change, negative = inhibition": -24.5}
{"compound": "COc1ccc(OC)c(-c2noc(N3CCN(c4cc(Cl)ccc4C)CC3)n2)c1", "activity change, negative = inhibition": -14.9}
{"compound": "C#CCOCCOCCOCCNc1nc(N2CCN(C(=O)CCCCCCCCCCNC(=O)[C@H]([C@@H](C)CC)n3cc(CCCCN=C(N)N)nn3)CC2)nc(N2CCN(C(=O)CCCCCCCCCCNC(=O)[C@H](CO)n3cc(CCCSC)nn3)CC2)n1", "Potency": "28.2 µM (active)"}
{"compound": "Cc1ccc(S(=O)(=O)/N=S(\\C)C(C)C)cc1", "note": "(stereo not drawn)", "activity change, negative = inhibition": -16.3}
{"compound": "CCOC(=O)c1c(C)[nH]c2c1-c1ccccc1C(=O)C2=O", "Potency": "1.26 µM (active)"}
{"compound": "O=C(CSc1nc(=O)n(Cc2cccnc2)c2c1CCC2)Nc1ccc(F)cc1F", "activity change, negative = inhibition": -30.9}
{"compound": "O=C(O)c1ccc(Cn2c(SCc3ccc(F)cc3)nc3ccncc32)cc1", "activity change, negative = inhibition": 5.68}
{"compound": "CCn1c(=O)c2cc(C(=O)NCCc3ccc(Cl)cc3)sc2c2ccccc21", "activity change, negative = inhibition": -21.3}
{"compound": "O=S(=O)(NCC(c1ccco1)N1CCOCC1)c1cc(F)ccc1F", "note": "(stereo not drawn)", "activity change, negative = inhibition": -10}
{"compound": "Cc1cc(C)c(/C=C/c2onc(C)c2S(=O)(=O)N2CCC(C(=O)Nc3ccc(Cl)cc3C)CC2)c(C)c1", "activity change, negative = inhibition": 1.71}
{"compound": "CCN1CCC(N(Cc2ccc(F)cc2)C(=O)Nc2cc(C)ccc2C)CC1", "activity change, negative = inhibition": -12.8}
{"compound": "O=C(C1CCC(Cn2c(=O)c3sccc3n(Cc3ccccc3F)c2=O)CC1)N1CCCCC1", "note": "(stereo not drawn)", "activity change, negative = inhibition": -29.1}
{"compound": "CCOc1ccc(CCNC(=O)c2c(C)oc3ncn(C)c(=O)c23)cc1", "activity change, negative = inhibition": -10.1}
{"compound": "CCc1cccc(NC(=O)CN(c2ccc(C)c(C)c2)S(=O)(=O)c2ccsc2C(=O)OC)c1", "activity change, negative = inhibition": -10.4}
{"compound": "Cc1csc2nc(COC(=O)c3ccc(NC(=O)COc4ccccc4F)cc3)cc(=O)n12", "activity change, negative = inhibition": -3.82}
{"compound": "COc1ccc(-c2cn3c(n2)sc2cc(C(=O)Nc4ccc(F)cc4)ccc23)cc1", "activity change, negative = inhibition": 6.29}
{"compound": "O=C(CSc1ncc(-c2ccccc2)[nH]1)Nc1ccc(F)cc1F", "activity change, negative = inhibition": -5.56}
{"compound": "COCCCNC(=O)c1ccc(NC(=O)c2nsc3ccccc23)cc1", "activity change, negative = inhibition": -13.5}
{"compound": "Cc1onc(-c2ccc(F)cc2F)c1C(=O)Nc1cccc(C(F)(F)F)c1", "activity change, negative = inhibition": -20.1}
{"compound": "COCCN(CCOC)S(=O)(=O)c1ccc(C(=O)Nc2nc3c(s2)CCc2ccccc2-3)cc1", "activity change, negative = inhibition": -9.11}
{"compound": "CC(=O)Nc1cccc(NC(=O)CSc2cn(CC(=O)N3CCCC3)c3ccccc23)c1", "activity change, negative = inhibition": 18.7}
{"compound": "CCCN1CCN(CCCNC(=O)c2cnn(-c3ccc(C)cc3)c2-n2cccc2)CC1", "activity change, negative = inhibition": -10.7}
{"compound": "Cc1ccc2c(=O)c(C(=O)c3ccc(F)cc3)cn(CC(=O)NC3CCCCC3)c2n1", "activity change, negative = inhibition": 2.13}
{"compound": "Cc1ccc2onc(CC(=O)N3CCN(c4ccc(Cl)cc4)CC3)c2c1", "activity change, negative = inhibition": -10.2}
{"compound": "COc1ccc2c(c1)Cc1sc(NC(=O)c3ccccc3Br)nc1-2", "Potency": "31.6 µM (active)"}
{"compound": "Cc1cc(C)c2sc(NC(=O)c3ccc(S(=O)(=O)N4CCCC4)cc3)nc2c1", "activity change, negative = inhibition": -22.5}
{"compound": "COc1ccc(NC(=O)C2CCN(c3ccc(Sc4ccc(C)cc4)nn3)CC2)c(OC)c1", "activity change, negative = inhibition": -27.1}
{"compound": "CCc1ccc(NC(=O)c2cc(S(=O)(=O)N3CCCC(C)C3)cn2C)cc1", "note": "(stereo not drawn)", "activity change, negative = inhibition": -21.5}
{"compound": "O=C1OC(NC(=O)c2ccccc2)C(N2CCOCC2)=C1Cl", "note": "(stereo not drawn)", "activity change, negative = inhibition": -15.5}
{"compound": "CC(=O)Nc1cc(C(=O)NCc2ccc(F)cc2Cl)ccc1Sc1ccc(Cl)cc1", "activity change, negative = inhibition": -26.4}
{"compound": "Cc1cc2nc3c(=O)n(Cc4ccccc4)c(=O)[nH]c3nc2cc1N", "Potency": "25.1 µM (active)"}
{"compound": "O=C(CSc1nccn1C1CCCC1)Nc1cc(C(F)(F)F)ccc1Cl", "activity change, negative = inhibition": -20.3}
{"compound": "COc1ccc(N2CCN(C(=O)CSCc3nc(-c4ccccc4Cl)oc3C)CC2)cc1", "activity change, negative = inhibition": -26.2}
{"compound": "Cc1ccc(-c2nc3cccc(C)n3c2Nc2ccc3c(c2)OCCO3)cc1", "activity change, negative = inhibition": -11.9}
{"compound": "Cc1ccc2cccc(NC(=O)c3ccc(OC(C)C)cc3)c2n1", "activity change, negative = inhibition": -22.6}
{"compound": "O=C(CCOc1ccccc1)N(Cc1cccnc1)c1nc2ccc(Cl)cc2s1", "activity change, negative = inhibition": -18.1}
{"compound": "NC1=CC(=O)C(=O)c2cccnc21", "Potency": "3.55 µM (active)"}
{"compound": "CCCCNC(=O)c1cc(-c2ccc(Cl)c(Cl)c2)on1", "activity change, negative = inhibition": -14}
{"compound": "CCC(=O)N1c2ccccc2CC1C(=O)N1CCN(c2ccccc2F)CC1", "note": "(stereo not drawn)", "activity change, negative = inhibition": -13.4}
{"compound": "COc1ccc(Cn2ccn(CC(=O)Nc3cc(C)ccc3C)c(=O)c2=O)cc1", "activity change, negative = inhibition": 4.85}
{"compound": "COc1cc(C(=O)N2CCN(c3ccc(Nc4ccc(C)cc4)nn3)CC2)cc(OC)c1OC", "activity change, negative = inhibition": -11.5}
{"compound": "CCOc1ccc(CNC(=O)c2cccc(Nc3nc4ccccc4n4nnnc34)c2)cc1OC", "activity change, negative = inhibition": -12.5}
{"compound": "Cc1ccc(CNC(=O)CSc2c3c(nc4cc(Cl)ccc24)CCCC3)cc1", "activity change, negative = inhibition": -18.4}
{"compound": "CCC(=O)Nc1c(C(=O)N2CCN(c3ccc(F)cc3)CC2)oc2ccccc12", "activity change, negative = inhibition": -18.1}
{"compound": "CC(C)n1cnc2c(NCc3ccccc3)cc(OCC3CCN(C)CC3)cc21", "Potency": "17.8 µM (active)"}
{"compound": "COCCNC(=O)c1ccc2c(c1)N(Cc1cccc(Cl)c1)C(=O)c1ccccc1S2(=O)=O", "activity change, negative = inhibition": -7.22}
{"compound": "COc1ccc(N2CCN(C3CCCCC3NS(=O)(=O)c3ccccc3)CC2)cc1", "note": "(stereo not drawn)", "activity change, negative = inhibition": -21.5}
